Measurements reported in PubChem BioAssay (NCI).
This is part of a sample that, as a whole, favours compounds with a hit. Of some 83,000 tested, about 20% had one in any assay.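 A percent growth of 40 corresponds to 60% growth inhibition; 0 means no net growth; -100 means all cells died. Active threshold: below 10.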 Active and inactive are the calls of the source.

Tests used:
Assay in all cases: NCI-60 one-dose screen, 48 h (100 = growth as untreated, 0 = no growth, -100 = all killed)
Conditions in all cases: 10 µM unless noted
T-47D breast = test system: T-47D breast
BT-549 breast = test system: BT-549 breast
MDA-MB-435 melanoma = test system: MDA-MB-435 melanoma
SW-620 colon = test system: SW-620 colon
MCF7 breast = test system: MCF7 breast
HCT-116 colon = test system: HCT-116 colon
HCC-2998 colon = test system: HCC-2998 colon
KM12 colon = test system: KM12 colon

Measured: growth

CC1(C)N=C(N)N=C(N)N1c1cc(Cl)ccc1Cl
inactive: T-47D breast 95.2% | BT-549 breast 85.2% | MDA-MB-435 melanoma 108% | SW-620 colon 42.2% | MCF7 breast 65.7% | HCT-116 colon 36.8% | HCC-2998 colon 94.8% | KM12 colon 94%

C/C=C1/CN(CCCCC)CC[C@H]1C(=O)c1cc2ccccc2[nH]1
inactive: T-47D breast 82.6% | BT-549 breast 97.4% | MDA-MB-435 melanoma 97.8% | SW-620 colon 87% | MCF7 breast 89.3% | HCT-116 colon 66.5% | HCC-2998 colon 101%

OC1CSSC1Cn1cnc2c(Nc3ccc(OCc4cccc(F)c4)c(Cl)c3)ncnc21 (configuration not stated)
active: MDA-MB-435 melanoma -77.1% | SW-620 colon -20.3% | MCF7 breast -60.1% | HCT-116 colon -33.1% | HCC-2998 colon -81.7%
inactive: T-47D breast 19.8% | BT-549 breast 52.9%

O=C(/C=C/c1cccc(Oc2ccccc2)c1)c1ccc(Nc2nc(Nc3ccc(F)cc3)nc(Nc3ccc(Cl)cc3)n2)cc1
inactive: T-47D breast 95.4% | BT-549 breast 104% | MDA-MB-435 melanoma 112% | SW-620 colon 104% | MCF7 breast 89.6% | HCT-116 colon 95.1% | HCC-2998 colon 67.1%

COc1ccc(C2CC(c3ccccc3)=NN2C(=O)c2cc(OC)c(OC)c(OC)c2)cc1O (configuration not stated)
active: MDA-MB-435 melanoma -7.61% | HCC-2998 colon -1.27%
inactive: T-47D breast 70.9% | BT-549 breast 39.7% | SW-620 colon 32.1% | MCF7 breast 20.3% | HCT-116 colon 13.8%

CN(C)CCCNC(=O)c1cncnc1Nc1ccc2c(ccn2Cc2cccc(F)c2)c1
inactive: T-47D breast 101% | BT-549 breast 92.2% | MDA-MB-435 melanoma 79.6% | SW-620 colon 88.3% | MCF7 breast 71.4% | HCT-116 colon 66% | HCC-2998 colon 97.6%

CN(C)c1ccc(CNCCO)cc1
inactive: T-47D breast 55.5% | BT-549 breast 75.7% | MDA-MB-435 melanoma 102% | SW-620 colon 94.5% | MCF7 breast 94% | HCT-116 colon 72.1% | HCC-2998 colon 109%

O=C(/C=C/C12c3ccccc3C(c3ccccc31)C1C(=O)NC(=O)C12)c1ccc(Cl)cc1Cl (configuration not stated)
inactive: BT-549 breast 14.6% | HCC-2998 colon 68.2% | KM12 colon 17.4%
active: T-47D breast 9.41% | MDA-MB-435 melanoma -0.0298% | SW-620 colon 5.09% | MCF7 breast 6.75% | HCT-116 colon 2.09%

Cc1cccc(NC(=O)N/C(N)=N/c2nc3ccccc3s2)c1
inactive: T-47D breast 35.5% | BT-549 breast 57.2% | SW-620 colon 34.3% | MCF7 breast 21.9% | HCT-116 colon 23.8% | HCC-2998 colon 56.4%
active: MDA-MB-435 melanoma 2.83%

COC1/C=C/OC2(C)Oc3c(C)c(O)c4c(O)c(c(/C=N/N(c5ccccc5)c5ccccc5)c(O)c4c3C2=O)NC(=O)C(C)=C/C=C/C(C)C(O)C(C)C(O)C(C)C(OC(C)=O)C1C (configuration not stated)
inactive: BT-549 breast 88.9% | MDA-MB-435 melanoma 67.9% | MCF7 breast 32.8% | HCT-116 colon 38.7% | HCC-2998 colon 71.1%
active: T-47D breast -3.9% | SW-620 colon 4.75%

O=S(O)c1cc(Cl)cc(Cl)c1OCc1ccccc1
inactive: T-47D breast 102% | BT-549 breast 107% | MDA-MB-435 melanoma 107% | SW-620 colon 107% | MCF7 breast 100% | HCT-116 colon 96.2% | HCC-2998 colon 102%

COc1cc([C@@H](CCO)C[C@H](C)c2ccc3ccccc3c2)cc(OC)c1OC
active: MDA-MB-435 melanoma 2.44%
inactive: T-47D breast 45.3% | BT-549 breast 26% | SW-620 colon 18.9% | MCF7 breast 18.8% | HCT-116 colon 18.7% | HCC-2998 colon 56.1%

CCN(CC)CCCC(Cc1ccccc1)Nc1c2ccc(Cl)cc2nc2ccc(OC)cc12 (configuration not stated)
inactive: BT-549 breast 53.3% | SW-620 colon 13.2% | HCT-116 colon 14.6% | KM12 colon 45.3%
active: T-47D breast -6.99% | MDA-MB-435 melanoma -66.5% | MCF7 breast -9.45% | HCC-2998 colon -72.1%

CCCCCCCCCCCCCCCCCCOc1ccccc1CC(=O)NCC[N+](C)(C)C
inactive: T-47D breast 73.2% | BT-549 breast 57.6% | MDA-MB-435 melanoma 73.1% | SW-620 colon 45.1% | MCF7 breast 57.6% | HCT-116 colon 45.2% | HCC-2998 colon 29.9%

CCn1cc(C(=O)N/N=C/c2cccc(F)c2)c(=O)c2cc(F)c(N3CCNC(C)C3)c(F)c21 (configuration not stated)
inactive: T-47D breast 72.3% | BT-549 breast 82.9% | HCT-116 colon 71.2%
active: MDA-MB-435 melanoma -74.7% | SW-620 colon -84.6% | MCF7 breast -83.5% | HCC-2998 colon -80.6% | KM12 colon -26.8%

Cc1cn(C)cn1
inactive: T-47D breast 104% | BT-549 breast 101% | MDA-MB-435 melanoma 98.4% | SW-620 colon 108% | MCF7 breast 94.9% | HCT-116 colon 105% | HCC-2998 colon 108%

Cc1ncc(C(=O)Nc2ccc(CN3CCN(C)CC3)c(C(F)(F)F)c2)cc1C#Cc1cnc(N)c2ccc(C#N)cc12
inactive: T-47D breast 19% | BT-549 breast 43.5% | MCF7 breast 11.5% | HCC-2998 colon 34.1%
active: MDA-MB-435 melanoma -28.4% | SW-620 colon 6.41% | HCT-116 colon -19.9%

Cn1c(=O)c2[nH]c(SC/C(=N/O)c3ccc(Br)cc3)nc2n(C)c1=O
inactive: T-47D breast 23.1% | BT-549 breast 28.3% | MDA-MB-435 melanoma 52% | SW-620 colon 92.7% | MCF7 breast 69.1% | HCT-116 colon 28.3% | HCC-2998 colon 16.8%

O=C1Nc2ccc(Cl)cc2/C1=C/c1ccc[nH]1
inactive: T-47D breast 13% | BT-549 breast 48.7% | MDA-MB-435 melanoma 96.5% | SW-620 colon 112% | MCF7 breast 16.2% | HCT-116 colon 87.1% | HCC-2998 colon 65.8%

COC(=O)c1c2c(c(C)[n+]([O-])c1C)C(=O)C(NCc1ccccc1)=CC2=O
inactive: BT-549 breast 71.5% | HCC-2998 colon 16.9%
active: T-47D breast 5.63% | MDA-MB-435 melanoma -61.4% | SW-620 colon 9.9% | MCF7 breast -33.9% | HCT-116 colon 7.3%

Cc1cccc(NC(=O)Cn2cc(CN3CCN(c4ccnc5cc(Cl)ccc45)CC3)nn2)c1
inactive: T-47D breast 83.8% | BT-549 breast 86.2% | MDA-MB-435 melanoma 93.4% | SW-620 colon 90.1% | MCF7 breast 88.2% | HCT-116 colon 95.3% | HCC-2998 colon 102%

NC(=O)c1ccccc1OCC(=O)Nc1ccc(Cl)c(Cl)c1
inactive: T-47D breast 79.8% | BT-549 breast 93.2% | MDA-MB-435 melanoma 103% | SW-620 colon 102% | MCF7 breast 79.7% | HCT-116 colon 100% | HCC-2998 colon 103%

COc1ccc(/C=C2\c3cc(OC)c(OC)c(OC)c3CC[C@@H]2O)cc1F
active: MDA-MB-435 melanoma -35.6% | HCT-116 colon 8.9%
inactive: T-47D breast 43.6% | BT-549 breast 23% | SW-620 colon 28% | MCF7 breast 18.4% | HCC-2998 colon 35.7%

c1ccc2cc(Cn3cc(CSc4nc5ccccc5s4)nn3)ccc2c1
inactive: T-47D breast 80.8% | BT-549 breast 96.3% | MDA-MB-435 melanoma 105% | SW-620 colon 94.5% | MCF7 breast 91.7% | HCT-116 colon 96.3% | HCC-2998 colon 102%

CN1CC(c2ccc(Br)cc2)C(C(=O)c2ccc(Br)cc2)C12C(=O)Nc1ccccc12 (configuration not stated)
inactive: T-47D breast 49.5% | BT-549 breast 100% | MDA-MB-435 melanoma 78.9% | SW-620 colon 72% | MCF7 breast 62.4% | HCT-116 colon 39.7% | HCC-2998 colon 84.5%

COc1cc(O)c2c(=O)c3c(CC=C(C)C)cc(OC)c(O)c3oc2c1
inactive: T-47D breast 45.9% | BT-549 breast 33.2% | SW-620 colon 26.3% | MCF7 breast 23% | HCT-116 colon 11.8% | HCC-2998 colon 53.4%
active: MDA-MB-435 melanoma -3.84%

CC/C(=C(/c1ccc(O)cc1)c1ccc(OCCN2CCCCC2)cc1)c1ccc(OC)cc1
inactive: T-47D breast 43.4% | BT-549 breast 79.2% | MDA-MB-435 melanoma 13.2% | SW-620 colon 73.5% | MCF7 breast 11.5% | HCT-116 colon 27.9% | HCC-2998 colon 87.2% | KM12 colon 52.4%

COc1ccc(/C=N/NC(=O)Cn2c(-c3ccc(S(C)(=O)=O)cc3)nc3ccccc32)cc1
inactive: T-47D breast 102% | BT-549 breast 103% | MDA-MB-435 melanoma 97.8% | SW-620 colon 97.6% | MCF7 breast 88.6% | HCT-116 colon 91.7% | HCC-2998 colon 95.7%

CCn1cc(C(=O)O)c(=O)c2cc(F)c(N3CCN(CC(=O)Nc4ccccc4)C(C)C3)c(F)c21 (configuration not stated)
inactive: T-47D breast 95.4% | BT-549 breast 106% | MDA-MB-435 melanoma 97.1% | SW-620 colon 105% | MCF7 breast 92.7% | HCT-116 colon 99.9% | HCC-2998 colon 99.9%

CCOc1ccc(NC(=O)Nc2ccc(OCC)cc2)cc1
inactive: T-47D breast 95.7% | BT-549 breast 113% | MDA-MB-435 melanoma 109% | SW-620 colon 116% | MCF7 breast 94.5% | HCT-116 colon 106% | HCC-2998 colon 103%

N#Cc1ccccc1-c1ccc(CN2C(=O)S/C(=C\c3ccc(Br)cc3)C2=O)cc1
inactive: T-47D breast 85.3% | BT-549 breast 95.9% | MDA-MB-435 melanoma 94.5% | SW-620 colon 103% | MCF7 breast 95% | HCT-116 colon 105% | HCC-2998 colon 98.9%
